In PubChem BioAssay (Tox21):
Where “and” joins values, the source holds several entries; their conditions need not be identical. Equal entries are not always repeated. Calls of active or inactive are those of the source. Unless noted, the call rests on the fitted dose curve; in most records, active means well fitted curve in the direction sought with a large enough effect in the repeat runs; inconclusive means weak or mixed curves; inactive means no such curve, though single readings can be large; an effect the other way counts as inactive or inconclusive.

Key:
[1] = qHTS assay to identify small molecule antagonists of the thyroid receptor (TR) signaling pathway - cell viability counter screen (AID 743064); further: nearly all actives have a fitted effect of over 50% in size; further: potency means the concentration at half of the fitted maximal effect
How it was run: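 GH3.TRE-Luc rat pituitary cells carrying a TRE-luciferase reporter were treated with compound plus 1 nM T3 (final) for 23.5 h at 37 °C. Viability was then read in the same wells by CellTiter-Fluor fluorescence after a further 30 min.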

[2] = qHTS assay to identify small molecule antagonists of the thyroid receptor (TR) signaling pathway (AID 743065); further: nearly all actives have a fitted effect of over 55% in size; further: potency means the concentration at half of the fitted maximal effect
How it was run: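 GH3.TRE-Luc rat pituitary cells carrying two TR response elements driving luciferase were plated for 4 h, given compound plus 1 nM T3 (final), and incubated 23.5 h at 37 C. ONE-Glo luminescence measured reporter inhibition; CellTiter-Fluor fluorescence tracked cytotoxicity.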

[3] = system: thyroid hormone receptor (rat, GH3 cells); assay: qHTS assay to identify small molecule agonists of the thyroid receptor (TR) signaling pathway (AID 743066; calls by dose curve)
[4] = target: Estrogen receptor (Homo sapiens) (UniProt P03372); assay: qHTS assay to identify small molecule antagonists of the estrogen receptor alpha (ER-alpha) signaling pathway (AID 743069; active means well fitted curve in the direction sought with a large enough effect in the signal ratio in the repeat runs, not every such curve was filed as active; inconclusive means weak or mixed curves, or effect the other way; inactive means no such curve, though single readings can be large or run the other way; the % refers to the signal ratio; further: potency means the concentration at half of the fitted maximal effect)
Estrogen receptor (Homo sapiens), sequence (P03372 whole entry, looked up): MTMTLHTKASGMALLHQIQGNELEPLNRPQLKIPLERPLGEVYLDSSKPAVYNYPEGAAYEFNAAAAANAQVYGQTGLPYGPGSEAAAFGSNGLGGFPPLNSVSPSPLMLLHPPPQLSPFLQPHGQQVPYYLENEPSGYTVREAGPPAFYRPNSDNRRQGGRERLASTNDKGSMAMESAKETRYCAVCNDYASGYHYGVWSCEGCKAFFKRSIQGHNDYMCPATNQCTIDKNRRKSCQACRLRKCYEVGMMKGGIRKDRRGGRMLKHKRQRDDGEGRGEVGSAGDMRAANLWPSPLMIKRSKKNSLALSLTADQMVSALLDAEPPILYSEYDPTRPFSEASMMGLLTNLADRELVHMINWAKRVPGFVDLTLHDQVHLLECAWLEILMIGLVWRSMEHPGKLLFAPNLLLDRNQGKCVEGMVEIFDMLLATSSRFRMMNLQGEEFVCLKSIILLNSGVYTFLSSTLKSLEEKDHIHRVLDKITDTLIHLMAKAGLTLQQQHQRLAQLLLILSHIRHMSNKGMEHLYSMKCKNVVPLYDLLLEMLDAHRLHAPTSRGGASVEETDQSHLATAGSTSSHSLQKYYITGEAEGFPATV
How it was run: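 Screening used a UAS-driven beta-lactamase reporter integrated into HEK293 cells expressing ER-alpha, stimulated with 17beta-estradiol alongside test compounds over 18 hr at 37C; signal came from LiveBLAzer B/G FRET fluorescence.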

[5] = qHTS assay to identify small molecule antagonists of the estrogen receptor alpha (ER-alpha) signaling pathway - cell viability counter screen (AID 743074; calls by dose curve; further: nearly all actives have a fitted effect of over 45% in size; further: potency means the concentration at half of the fitted maximal effect)
[6] = target: Estrogen receptor (Homo sapiens) (UniProt P03372); assay: qHTS assay to identify small molecule agonists of the estrogen receptor alpha (ER-alpha) signaling pathway (AID 743075; calls by dose curve; further: potency means the concentration at half of the fitted maximal effect)
[7] = target: Estrogen receptor (Homo sapiens) (UniProt P03372); assay: qHTS assay to identify small molecule agonists of the estrogen receptor alpha (ER-alpha) signaling pathway using the BG1 cell line (AID 743079); further: nearly all actives have a fitted effect of over 20% in size; further: potency means the concentration at half of the fitted maximal effect
[8] = qHTS assay to identify small molecule antagonists of the estrogen receptor alpha (ER-alpha) signaling pathway using the BG1 cell line - cell viability counter screen (AID 743081);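 further: compound given together with 17beta-estradiol as the ER stimulus; nearly all actives have a fitted effect of over 45% in size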; further: potency means the concentration at half of the fitted maximal effect
Aromatase (Homo sapiens) = Aromatase (Homo sapiens) (UniProt P11511); assay: qHTS assay to identify aromatase inhibitors (AID 743083); further: nearly all actives have a fitted effect of over 55% in size; further: potency means the concentration at half of the fitted maximal effect
Aromatase (Homo sapiens), sequence (P11511 whole entry, looked up): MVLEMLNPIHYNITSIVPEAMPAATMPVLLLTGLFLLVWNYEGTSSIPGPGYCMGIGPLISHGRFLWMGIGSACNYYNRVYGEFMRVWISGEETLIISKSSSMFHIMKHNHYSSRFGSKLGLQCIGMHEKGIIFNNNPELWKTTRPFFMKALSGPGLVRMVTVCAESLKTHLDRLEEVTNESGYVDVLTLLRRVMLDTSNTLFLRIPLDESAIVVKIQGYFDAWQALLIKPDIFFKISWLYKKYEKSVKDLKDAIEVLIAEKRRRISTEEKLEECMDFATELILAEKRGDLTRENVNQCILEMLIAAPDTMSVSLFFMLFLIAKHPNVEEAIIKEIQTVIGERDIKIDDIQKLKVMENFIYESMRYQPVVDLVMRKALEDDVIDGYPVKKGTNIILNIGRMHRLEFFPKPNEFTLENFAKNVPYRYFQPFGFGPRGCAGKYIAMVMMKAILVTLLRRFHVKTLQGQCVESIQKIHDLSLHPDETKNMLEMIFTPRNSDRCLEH

[9] = target: Aryl hydrocarbon receptor (Homo sapiens) (UniProt P35869); assay: qHTS assay to identify small molecule that activate the aryl hydrocarbon receptor (AhR) signaling pathway (AID 743085); further: nearly all actives have a fitted effect of over 15% in size; further: potency means the concentration at half of the fitted maximal effect;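 on activation: HG2L7.5c1 human HepG2 liver cells with stably integrated DRE-driven firefly reporter; series mostly up to about 70 µM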
Aryl hydrocarbon receptor (Homo sapiens), sequence (P35869 whole entry, looked up): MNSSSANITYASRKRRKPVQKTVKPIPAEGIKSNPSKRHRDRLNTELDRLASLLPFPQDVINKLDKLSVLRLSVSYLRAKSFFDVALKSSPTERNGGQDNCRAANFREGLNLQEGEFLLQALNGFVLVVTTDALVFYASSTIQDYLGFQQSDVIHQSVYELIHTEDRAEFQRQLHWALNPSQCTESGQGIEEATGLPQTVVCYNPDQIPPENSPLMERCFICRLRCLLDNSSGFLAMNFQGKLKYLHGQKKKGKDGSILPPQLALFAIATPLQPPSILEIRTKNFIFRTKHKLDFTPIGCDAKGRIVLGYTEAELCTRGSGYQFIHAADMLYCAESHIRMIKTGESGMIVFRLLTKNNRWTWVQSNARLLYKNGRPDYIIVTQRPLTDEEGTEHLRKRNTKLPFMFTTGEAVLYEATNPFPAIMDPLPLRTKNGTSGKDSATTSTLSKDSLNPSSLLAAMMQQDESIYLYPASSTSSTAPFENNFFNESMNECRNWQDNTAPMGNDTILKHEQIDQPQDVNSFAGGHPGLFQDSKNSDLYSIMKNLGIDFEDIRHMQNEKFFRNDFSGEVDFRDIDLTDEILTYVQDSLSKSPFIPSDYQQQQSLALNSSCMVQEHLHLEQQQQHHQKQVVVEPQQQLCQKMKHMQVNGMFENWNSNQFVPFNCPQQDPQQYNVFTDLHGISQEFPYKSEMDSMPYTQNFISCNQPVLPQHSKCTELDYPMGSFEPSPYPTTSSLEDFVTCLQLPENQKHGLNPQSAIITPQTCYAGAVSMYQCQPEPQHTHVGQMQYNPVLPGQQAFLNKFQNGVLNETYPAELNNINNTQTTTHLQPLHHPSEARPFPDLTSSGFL
How it was run: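 HepG2 cells (HG2L7.5c1) stably carrying a firefly luciferase reporter driven by 20 dioxin responsive elements were exposed to compound for 24 h at 37C after a 5 h settling period; luminescence rise (ONE-Glo) indicated activation.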

[10] = qHTS assay to identify small molecule that activate the aryl hydrocarbon receptor (AhR) signaling pathway - cell viability counter screen (AID 743086); further: nearly all actives have a fitted effect of over 45% in size; further: potency means the concentration at half of the fitted maximal effect
How it was run: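 HepG2-AhR-luc (HG2L7.5c1) cells, 4000/well, were preincubated 5 h at 37C, exposed to compound in qHTS format for 24 hr at 37C, then given CellTiter-Fluor for 30 min; viability was read as fluorescence in the reporter wells.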

[11] = qHTS assay for small molecule agonists of the antioxidant response element (ARE) signaling pathway - cell viability counter screen (AID 743203; calls by dose curve; further: nearly all actives have a fitted effect of over 55% in size; further: potency means the concentration at half of the fitted maximal effect)
How it was run: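 Viability counter screen: CellTiter-Glo luminescence, read after 30 min at room temperature, in ARE-bla HepG2 wells. Compound exposure lasted 16 h at 37C/5% CO2, following a 5 h pre-incubation of the cells after plating.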

[12] = qHTS assay for small molecule activators of the heat shock response signaling pathway - cell viability counter screen (AID 743209); further: nearly all actives have a fitted effect of over 50% in size; further: potency means the concentration at half of the fitted maximal effect
How it was run: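 Cytotoxicity counter screen run in the same wells as the heat-shock bla reporter assay: HeLa HSE-bla cells, 5 h compound exposure at 37 C, viability read by CellTiter-Glo luminescence.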

[13] = qHTS assay to identify small molecule antagonists of the estrogen receptor alpha (ER-alpha) signaling pathway using the BG1 cell line (AID 743080; calls by dose curve;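 further: BG1 cells stimulated with 17beta-estradiol alongside compound; series mostly up to about 70 µM; nearly all actives have a fitted effect of over 25% in size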)
How it was run: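 Seeding, 24 h rest, compound transfer from DMSO, 17beta-estradiol addition, 21.5 h incubation, CellTiter-Fluor (30 min, 37 C), then ONE-Glo (30 min, room temperature): this sequence was run on BG1-Luc-4E2 reporter cells.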

[14] = qHTS assay to identify aromatase inhibitors - cell viability counter screen (AID 743084);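 further: cells stimulated with testosterone during compound exposure; nearly all actives have a fitted effect of over 55% in size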; further: potency means the concentration at half of the fitted maximal effect
[15] = target: Peroxisome proliferator-activated receptor gamma (Homo sapiens) (UniProt P37231); assay: qHTS assay to identify small molecule agonists of the peroxisome proliferator-activated receptor gamma (PPARg) signaling pathway (AID 743094; active means well fitted activation curve with a large enough effect in the signal ratio in the repeat runs, not every such curve was filed as active; inconclusive means weak or mixed curves, or effect the other way; inactive means no such curve, though single readings can be large or run the other way; the % refers to the signal ratio)
Peroxisome proliferator-activated receptor gamma (Homo sapiens), sequence (P37231 whole entry, looked up): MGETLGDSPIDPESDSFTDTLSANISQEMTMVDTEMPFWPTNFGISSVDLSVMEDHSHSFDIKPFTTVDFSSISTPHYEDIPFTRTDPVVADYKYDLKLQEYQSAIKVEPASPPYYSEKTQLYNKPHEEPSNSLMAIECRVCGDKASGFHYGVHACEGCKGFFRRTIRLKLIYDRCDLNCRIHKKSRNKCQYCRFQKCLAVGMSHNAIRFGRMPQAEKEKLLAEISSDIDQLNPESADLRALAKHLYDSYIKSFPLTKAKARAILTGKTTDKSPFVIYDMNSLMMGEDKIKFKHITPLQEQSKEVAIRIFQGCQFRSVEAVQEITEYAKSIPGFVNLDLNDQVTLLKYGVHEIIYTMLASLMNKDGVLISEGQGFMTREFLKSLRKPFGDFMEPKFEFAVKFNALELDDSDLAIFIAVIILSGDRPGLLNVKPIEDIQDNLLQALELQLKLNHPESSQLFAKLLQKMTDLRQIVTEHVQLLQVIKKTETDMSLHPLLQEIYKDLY
How it was run: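 Agonist activity was taken from a beta-lactamase reporter (FRET substrate, 1 h at room temperature) in HEK293H cells carrying a PPARg UAS-bla construct. Compounds in DMSO were incubated 17 h at 37C after a 5 h cell pre-incubation.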

[16] = target: Peroxisome proliferator-activated receptor gamma (Homo sapiens) (UniProt P37231); assay: qHTS assay to identify small molecule antagonists of the peroxisome proliferator-activated receptor gamma (PPARg) signaling pathway (AID 743191; calls by dose curve; further: series mostly up to about 63 µM; nearly all actives have a fitted effect of over 30% in size)
How it was run: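 GeneBLAzer PPARg UAS-bla HEK293H cells carrying a UAS-driven beta-lactamase reporter were plated at 3000 cells/well, preincubated 5 h at 37C, then given compound for 17 h at 37C; LiveBLAzer B/G FRET substrate was read after 1 h at room temperature.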

[17] = qHTS assay to identify small molecule antagonists of the peroxisome proliferator-activated receptor gamma (PPARg) signaling pathway - cell viability counter screen (AID 743194); conditions: Potency: co-treated with 50 nM rosiglitazone unless noted; further: nearly all actives have a fitted effect of over 55% in size; further: potency means the concentration at half of the fitted maximal effect
How it was run: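 PPARg-UAS-bla HEK293H cells were plated, rested 5 h at 37 C, then treated with compounds plus rosiglitazone (50 nM final) for 17 h at 37 C; viability was then read by CellTiter-Glo luminescence after 30 min at room temperature.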

[18] = qHTS assay for small molecule activators of the heat shock response signaling pathway (AID 743210; active means well fitted activation curve with a large enough effect in the signal ratio in the repeat runs, with a control signal flat, not every such curve was filed as active; inconclusive means weak or mixed curves; the % refers to the signal ratio;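 further: HeLa cells with beta-lactamase reporter driven by heat shock elements; series mostly up to about 63 µM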)
How it was run: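 Activation of heat shock element-controlled beta-lactamase expression is measured in HeLa cells by LiveBLAzer FRET fluorescence, with compound exposure lasting 5 h at 37 C and substrate loading 2.5 h at room temperature.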

[19] = qHTS assay for small molecule agonists of the antioxidant response element (ARE) signaling pathway (AID 743202; active means well fitted activation curve with a large enough effect in the signal ratio in the repeat runs, not every such curve was filed as active; inconclusive means weak or mixed curves, or effect the other way; inactive means no such curve, though single readings can be large or run the other way; the % refers to the signal ratio)
How it was run: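 Steps: seed ARE-bla HepG2 cells (2,000/well); incubate 5 h at 37 C; add compounds by pin tool; incubate 16 h at 37 C; add FRET substrate; read fluorescence after 2 h at RT.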

Measured: Potency

N#C/C=C/C#N
active: [1] 64 µM | [2] 32.1 µM | [6] 45.7 µM [inconclusive] | Aromatase (Homo sapiens) 28.6 µM
inactive: [3] | [4] | [5] | [7] | [8] | [9] | [10] | [11] | [12]

Fc1cccc(Cl)c1CCl
inactive: [1] | [2] | [3] | [5] | [6] | [7] | [13] | [8] | Aromatase (Homo sapiens) | [14] | [9] | [10] | [15] | [16] | [17] | [11] | [12] | [18]

C=CC(=O)OCC(COC(=O)C=C)(COC(=O)C=C)COC(=O)C=C
inactive: [3] | [9]
active: [1] 2.73 µM | [2] 1.93 µM | [5] 43.6 µM | [6] 27.5 µM [inconclusive] | [8] 24.3 µM | Aromatase (Homo sapiens) 3.06 µM | [14] 2.73 µM | [10] 19.3 µM | [17] 6.92 µM | [11] 43.3 µM | [12] 2.45 µM

CCCCCCCCCCCCCN1CC(C)OC(C)C1 (stereo unspecified)
inactive: [1] | [2] | [3] | [5] | [6] | [7] | [13] | [8] | Aromatase (Homo sapiens) | [14] | [9] | [10] | [15] | [11] | [12] | [18]

N#CCCSCCC#N
inactive: [1] | [2] | [3] | [4] | [5] | [6] | [13] | [8] | Aromatase (Homo sapiens) | [14] | [9] | [10] | [15] | [16] | [19] | [11] | [12] | [18]

Oc1ccc(C2(c3ccc(O)cc3)CCCCC2)cc1
active: [1] 57.9 µM | [2] 36.5 µM | [4] 0.52 µM [inconclusive] | [6] 52.1 µM [inconclusive] | [7] 0.818 µM | Aromatase (Homo sapiens) 51.6 µM | [14] 25.9 µM | [17] 41.3 µM
inactive: [3] | [8] | [9]

O=C1c2ccccc2C(=O)C1C(=O)C(c1ccccc1)c1ccc(Cl)cc1 (stereo unspecified)
inactive: [3] | [6] | [7] | [9] | [10]
active: [1] 27.3 µM | [2] 15.4 µM | [5] 43.6 µM | Aromatase (Homo sapiens) 54.5 µM | [11] 30.6 µM

Nc1ccc(Sc2ccc(N)cc2)cc1
inactive: [1] | [2] | [3] | [4] | [13] | [10] | [17] | [12] | [18]
active: [6] 0.219 µM [inconclusive] | [9] 13.7 µM

CC(C)OC(=O)C(O)(c1ccc(Cl)cc1)c1ccc(Cl)cc1
active: [1] 61.1 µM | [2] 61.1 µM
inactive: [3] | [5] | [6] | [7] | [13] | [8] | [14] | [9] | [10] | [15] | [19] | [11] | [12] | [18]

CC(C)OS(C)(=O)=O
inactive: [1] | [2] | [3] | [5] | [6] | [7] | [13] | [8] | Aromatase (Homo sapiens) | [14] | [9] | [10] | [15] | [16] | [17] | [19] | [11] | [12] | [18]

N#CCCC(Br)(C#N)CBr (stereo unspecified)
active: [1] 15.4 µM | [2] 13.7 µM | Aromatase (Homo sapiens) 24.3 µM | [14] 27.3 µM | [12] 49 µM
inactive: [3] | [5] | [6] | [7] | [13] | [8] | [9] | [10]

NNC(=O)c1ccccc1
inactive: [1] | [2] | [3] | [4] | [5] | [6] | [13] | [8] | Aromatase (Homo sapiens) | [14] | [10] | [15] | [16] | [17] | [19] | [11] | [18]
active: [7] 19.9 µM | [9] 15.8 µM

ClC(Cl)=C(c1ccc(Cl)cc1)c1ccc(Cl)cc1
active: [1] 62.6 µM and 30.6 µM | [2] 55.8 µM and 30.6 µM | [12] 50.2 µM and 17.4 µM
inactive: [3] | [5] | [6] | [13] | [8] | Aromatase (Homo sapiens) | [14] | [9] | [10] | [15] | [17]
